APP 5'UTR act: activates APP 5'UTR luciferase reporter; SH-SY5Y APP 5'UTR luciferase reporter, luminescence; zero percent = DMSO vehicle wells; activation, % at 2 µM; hit rate 1% among 190,000;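 active = activation above a set limit, based on mean plus 3 SD of controls, cut at about 140% in these data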
APP 5UTR inh: APP translation inhibition; SH-SY5Y APP 5'UTR-luciferase reporter, luminescence; inhibition, % at 2 µM; hit rate 0.82% among 190,000;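 active = inhibition above a set limit, derived from the sample mean plus 3 SD, cut at about 45% in these data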
Wee1 stabilizer: inhibitors of human Wee1 degradation | hit rate 1.2% among 220,000 | reporter increase, % at 5 µM | AID 1321 | HeLa Luc-Wee1K328M stability, luciferase luminescence; 100% = proteasome inhibitor MG132 effect;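 active = activation above the mean of all tested compounds plus 3 SD, set per screening run, cut at about 8.8% in these data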;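 note: cells exposed to compound for 20 h before luminescence read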
Target sequence (P30291 whole entry K328M): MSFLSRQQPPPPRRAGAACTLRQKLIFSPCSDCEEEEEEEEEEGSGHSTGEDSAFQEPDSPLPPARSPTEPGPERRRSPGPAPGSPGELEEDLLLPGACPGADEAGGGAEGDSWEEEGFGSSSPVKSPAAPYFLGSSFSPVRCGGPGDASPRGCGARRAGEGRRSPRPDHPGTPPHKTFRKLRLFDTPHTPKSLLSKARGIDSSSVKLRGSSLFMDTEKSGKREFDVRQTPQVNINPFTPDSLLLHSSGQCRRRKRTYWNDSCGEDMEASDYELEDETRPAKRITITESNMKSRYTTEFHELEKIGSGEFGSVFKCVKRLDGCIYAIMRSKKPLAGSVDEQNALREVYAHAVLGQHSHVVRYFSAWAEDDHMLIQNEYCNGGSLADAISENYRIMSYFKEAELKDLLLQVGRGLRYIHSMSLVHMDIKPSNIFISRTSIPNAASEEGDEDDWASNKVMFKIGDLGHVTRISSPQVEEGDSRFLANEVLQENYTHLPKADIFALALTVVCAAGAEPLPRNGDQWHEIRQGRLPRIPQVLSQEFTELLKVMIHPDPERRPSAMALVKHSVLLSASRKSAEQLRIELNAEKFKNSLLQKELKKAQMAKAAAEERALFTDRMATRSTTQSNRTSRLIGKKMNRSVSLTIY
STAT1 activator: STAT1 signaling activation | hit rate 2.6% among 200,000 | activation (% of control), % at 5.5 µM | AID 932 | NIH 3T3 STAT1-luciferase reporter, IFN-gamma, luminescence; 100% = IFN-gamma alone, no compound;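 active = activation above the screen-wide mean activation plus 3 SD, cut at about 130% in these data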
NF-kB expr up: NF-kB expression increase, human neuronal cells | fold change at 12.5 µM | NF-kB reporter expression; stronger effect = higher value | hit rate 1.6% among 190,000; in the data active = fold change above about 3.3
Hsp70 activator: switches on Hsp70 transcription; hit rate 0.04% among 200,000; HeLa Hsp70 promoter luciferase reporter, luminescence; scaled: vehicle 0, proteasome-inhibitor control 100%; activation, % at 10 µM;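 active = activation above the mean across all tested compounds plus 3 SD, cutoff set per campaign, cut at about 5.5% in these data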
Large screens that a line does not name were inactive. In the library only some 4.8% were active in any assay of this set; here they are far more common.

CN(C(=O)COc1ccccc1)c1nnc(C23CC4CC(CC(C4)C2)C3)s1	none
Cc1cccc(C)c1NC(=O)Cn1c(CN2CCCCC2)nc2ccccc2c1=O	none
Cn1c(N/N=C2\CCCc3ccccc32)nc2c1c(=O)n(Cc1ccc(F)cc1)c(=O)n2C	none
COc1ccc(-c2noc(-c3cccnc3)n2)cc1OC	STAT1 activator 140.4
Cc1nc(-c2ccccn2)nc(N2CCOCC2)c1Cl	Wee1 stabilizer 10.2 (no result: APP 5'UTR act, APP 5UTR inh, STAT1 activator, NF-kB expr up, Hsp70 activator)
COC(=O)c1ccc(NC(=O)Cn2nnc3ccccc32)cc1	STAT1 activator 134
S=c1[nH]nc(-c2cc3c(s2)-c2ccccc2CC3)o1	none
CC(Oc1ccccc1F)C(=O)Nc1ccc2ccccc2c1 (configuration not stated)	Wee1 stabilizer 9.3
CCOc1ccc(-c2cn3ccccc3n2)cc1	APP 5'UTR act 207.3, NF-kB expr up 4.8
Cc1cccc(NC(=O)Cn2c(=O)n(C)c3ccccc32)c1	none
CCc1ccc(NC(=O)CSC2=C(C#N)C(c3ccco3)C3=C(CCCC3=O)N2)cc1 (configuration not stated)	none
CC1(C)Cc2c(sc3nc(-c4cccs4)n(N)c(=O)c23)CO1	STAT1 activator 138
Clc1ccc(Br)cc1-c1nc(-c2cccnc2)no1	none (no result: NF-kB expr up)
CCN(CC)S(=O)(=O)c1cccc(C(=O)N/N=C/c2cc(OC)c(O)c(OC)c2)c1	none
Nc1ccccc1Nc1cc(-c2ccccc2)nn1-c1ccccc1	none
O=C(N/N=C/c1cccc(NC(=O)c2ccc(Cl)cc2)c1)c1ccc(O)cc1	none (no result: APP 5'UTR act, APP 5UTR inh, STAT1 activator, NF-kB expr up, Hsp70 activator)
CC(C)(C)c1ccc(C(=O)Nc2cccc([N+](=O)[O-])c2)cc1	APP 5'UTR act 136.8, STAT1 activator 135.0, NF-kB expr up 7.6
COc1ccc(/C=N/N2C(=O)c3ccccc3C2=O)cc1	none
Cc1cc(O)c(C(C)C)cc1NC(=O)c1ccccc1Cl	APP 5UTR inh 45.2
CCN(c1ccc(NC(=O)c2ccc(Cl)nc2)cc1)C(C)C	APP 5UTR inh 60
Cn1cc([N+](=O)[O-])c(C(=O)Nc2ccc(C3CCCCC3)cc2)n1	NF-kB expr up 3.74
COc1cc(C(=O)OCC(=O)NC(=O)C2CCCCC2)ccc1OC(F)F	Wee1 stabilizer 9.8
O=C(CSc1nnc(-c2c[nH]c3ccccc23)o1)N(Cc1ccccc1)c1ccc(F)cc1	none
Cc1ccc(C(=O)N/N=C\c2ccccc2[N+](=O)[O-])cn1	Wee1 stabilizer 10.6
O=C(NC(=S)Nc1nc2ccccc2s1)c1cccs1	APP 5'UTR act 145.4, STAT1 activator 132.8
Cc1cc2c(cc1C)/C(=N/NC(=O)c1ccccn1)CCC2	none (no result: APP 5'UTR act, APP 5UTR inh, STAT1 activator, NF-kB expr up, Hsp70 activator)
CCOC(=O)C1=C(C)n2c(s/c(=C/c3cccc([N+](=O)[O-])c3)c2=O)=NC1c1ccc(O)c(OC)c1 (configuration not stated)	NF-kB expr up 6.8
COCCN(C(=O)c1ccco1)c1nnc(-c2ccc(OC)c(OC)c2)s1	none
Cn1cc([N+](=O)[O-])c(C(=O)Nc2ccc3nc(-c4ccccc4)[nH]c3c2)n1	none
CC(C)N1CCC(N2CCN(CC#Cc3ccccc3)CC2CCO)CC1 (configuration not stated)	Wee1 stabilizer 16
FC(F)C(F)(F)C(F)(F)C(F)(F)c1cc(-c2ccccc2)n[nH]1	NF-kB expr up 5.07
Clc1cccc(/C=N/Nc2nc(Cl)nc3ccccc23)c1	STAT1 activator 145 (no result: APP 5'UTR act, APP 5UTR inh)
CCCNS(=O)(=O)c1ccc(CCC(=O)N2CCCCC2)cc1	none
CCOc1ccc(C(=O)N/N=C/c2ccccc2[N+](=O)[O-])cc1	APP 5'UTR act 139.8, STAT1 activator 134.0
COc1ccc(N2CCN(CC(=O)Nc3cc4c(cc3C(C)=O)OCO4)CC2)cc1	none (no result: NF-kB expr up)
O=C(Cn1cnc2ccccc2c1=O)N1CCN(c2ccccc2)CC1	none
CCO[C@H]1OC(C(=O)NCc2ccccc2)=C[C@@H](C2CCCCC2)[C@@H]1CCCO	none
Cc1ccc(S(=O)(=O)N(C)C)cc1NC(=O)COC(=O)c1ccc(Cl)cc1	none
CCN(CC)c1ccc(/C=N/NC(=O)c2c(Cl)cnn2C)c(O)c1	APP 5UTR inh 60
Cc1ccc(C2NC(=O)NC(O)(C(F)(F)F)C2C(=O)c2ccccc2)o1 (configuration not stated)	none
Clc1ccc(-c2csc(N/N=C\c3cccnc3)n2)cc1	none
Cc1ccc(CN=c2c([N+](=O)[O-])nn(-c3ccc4c(c3)OCCO4)n2O)cc1	STAT1 activator 135
O=C(c1ccccc1)c1ccc2ccccc2n1	none
CC1=Nc2ccccc2N=C(N)C1c1ccccc1 (configuration not stated)	APP 5'UTR act 192, STAT1 activator 146
Cc1[nH]c(C)c2c(=O)n(-c3ccccc3)ncc12	Wee1 stabilizer 14.3
Brc1ccc2nc(N3CCN(c4ccccc4)CC3)sc2c1	STAT1 activator 129.4
Cc1ccccc1NC(=O)C1Cc2ccccc2C(=O)O1 (configuration not stated)	NF-kB expr up 3.32
COc1ccc(Cc2nc(-c3ccc(NC(=O)c4cccnc4)cc3)no2)cc1	APP 5UTR inh 58.2
CSc1nnc(-c2cc3c(s2)-c2ccccc2CC3)o1	STAT1 activator 136.5
Cc1nonc1C(=O)N/N=C/c1ccc(O)c(O)c1	none
COc1ccc(Cc2nc(-c3ccc(Cl)cc3)no2)cc1	none
COc1ccc(/C=C/C(=O)Oc2cc(O)cc(O)c2)cc1	none (no result: APP 5'UTR act, APP 5UTR inh, STAT1 activator, NF-kB expr up, Hsp70 activator)
COc1ccc(NS(=O)(=O)c2ccc(Cl)c(N)c2)cc1Br	none
COc1ccc(/C=C/C2=NN(C)C(=O)CC2)cc1	APP 5'UTR act 149.1, NF-kB expr up 3.37
COc1ccccc1OCCCC(=O)Nc1ccc(N2CCOCC2)cc1	none
COc1ccc(CCNC(=O)CSc2ccc(-c3cccs3)nn2)cc1	none
COc1ccc2cnn(CCOc3ccccc3)c(=O)c2c1OC	APP 5'UTR act 176.2, STAT1 activator 146.5, NF-kB expr up 3.63
Cc1ccc2c(c1)C(=O)C(=O)N2CCOc1ccccc1	APP 5UTR inh 79.0, NF-kB expr up 3.61
Cc1ccc2c(c1)C(=O)C(=O)N2CCCOc1ccccc1C	none
Nc1c(S(=O)(=O)c2ccccc2)csc1C(=O)O	none
COC(=O)N(C)c1nc2ccccc2s1	none
COc1ccc(OC)c(NC(=O)C23CCC(C)(C(=O)O2)C3(C)C)c1 (configuration not stated)	none
O=C(N/N=C/c1ccc([N+](=O)[O-])cc1)c1[nH]ncc1Br	STAT1 activator 131.1
COc1cc2c(cc1OC)C1=NC(=O)CN1C(SCc1ccccc1)=N2	none
Cc1nn(-c2ccccc2)c(Cl)c1/C=N/Nc1nnc(C)c(=O)[nH]1	none
CCc1ccc(NC(=O)c2cc(-c3cccs3)on2)cc1	STAT1 activator 136.1
O=C(NCc1ccco1)c1cc(-c2ccc(F)cc2)on1	STAT1 activator 142.3
Cc1ccc(-c2n[nH]c(=S)n2/N=C/c2c(C)nn(-c3ccccc3)c2C)cc1	none
COc1ccc(-c2nc3ccccc3c(=O)n2CCOc2cc(C)ccc2C)cc1	none
CCOC(=O)N1CCN(C(=O)CCS(=O)(=O)c2ccc(Br)s2)CC1	none
COc1ccc(C(CC(=O)O)NC(=O)COc2ccccc2)cc1OC (configuration not stated)	none
COC(=O)c1ccc(NC(=O)CSc2nnc(COc3ccc4c(c3)CCCC4)o2)cc1	none
COc1ccc(C(=O)/C=C/C(=O)N(CC(=O)NC2CCCCC2)Cc2cccs2)c(O)c1	APP 5UTR inh 77.4
CCOC(=O)c1cnc2c(Cl)cc(Cl)cc2c1NCCOCCO	none
COc1cc(NC(=O)COc2ccccc2[N+](=O)[O-])ccc1NC(=O)c1cccs1	STAT1 activator 141.2

Screens (PubChem)
